Bioassay records as filed in PubChem.
KDM4E inh = qHTS Assay for Inhibitors of Human Jumonji Domain Containing 2E (JMJD2E) | Lysine-specific demethylase 4E (Homo sapiens), B2RXH2 | JMJD2E catalytic domain, FDH-coupled NADH fluorescence (FDH is formaldehyde dehydrogenase) | Potency, µM (doses to about 57.1 µM), inactives show top-dose activity change, negative = inhibition, hits mostly inhibitors | actives 1.6% (n = 230,000);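 note: potency is the fitted concentration of half-maximal effect; 0% = wells with enzyme and -100% = buffer wells without enzyme; nearly all actives have a fitted effect of over 50% in size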
Target sequence (B2RXH2 1-337 limits assumed): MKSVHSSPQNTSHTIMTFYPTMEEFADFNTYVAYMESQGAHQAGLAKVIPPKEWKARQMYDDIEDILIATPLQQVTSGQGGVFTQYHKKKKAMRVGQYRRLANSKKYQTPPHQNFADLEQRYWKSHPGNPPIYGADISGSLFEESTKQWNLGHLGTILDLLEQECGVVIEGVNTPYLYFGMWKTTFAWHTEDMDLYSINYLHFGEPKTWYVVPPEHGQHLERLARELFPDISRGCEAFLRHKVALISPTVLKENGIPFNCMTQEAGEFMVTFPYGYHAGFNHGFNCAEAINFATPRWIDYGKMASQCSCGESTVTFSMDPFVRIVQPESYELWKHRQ
ALDH1A1 block = qHTS Assay for Inhibitors of Aldehyde Dehydrogenase 1 (ALDH1A1). Aldehyde dehydrogenase 1A1 (Homo sapiens), P00352. Purified ALDH1A1, NADH fluorescence, propionaldehyde substrate. Potency, µM (series often up to 75.3 µM), for inactives: top-dose activity, negative = inhibition, most hits filed as inhibitors. actives 7.3% (n = 220,000). AID 1030, 2008;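 note: potency is the fitted concentration of half-maximal effect; plate controls were no enzyme wells and a reference inhibitor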
FBPA coupling cs = qHTS Assay for Inhibitors of Fructose-1,6-bisphosphate Aldolase from Giardia Lamblia: Coupling assay counterscreen. activity change, negative = inhibition, % at 58.2 µM, hits read low. AID 2472, 2010. coupling enzyme system counterscreen, AmpLite Red fluorescence. actives 0.67% (n = 290,000); in the data active = activity change below about -30%
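Coupling enzymes only (glyceraldehyde-3-phosphate) + compound, at 57.5 uM final, 10 min RT; add substrate/coupling/AmpLite Red mix, 20 min RT; fluorescence ex 525/em 598 nm. Actives flag coupling-system interference.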
NPSR antagonist = qHTS Assay for Antagonists of the Neuropeptide S Receptor: cAMP Signal Transduction; actives 1% (n = 220,000); Q6W5P4; Potency, µM (series often up to 38.3 µM), for the others: at the top dose activity change, negative = inhibition, actives largely listed as inhibitors; CHO-NPSR cells, cAMP TR-FRET, antagonist mode; active = well fitted curve in the direction sought with a large enough effect; inconclusive = small, poorly fitted or top-dose-only effect, or another doubt; inactive = no such curve, though single readings can be large; an effect the other way counts as inactive or inconclusive; note: potency is the fitted concentration of half-maximal effect; nearly all actives have a fitted effect of over 50% in size
Sfp inh = qHTS Assay for Inhibitors of Bacillus subtilis Sfp phosphopantetheinyl transferase (PPTase) | 4'-phosphopantetheinyl transferase ffp (Bacillus subtilis), Q9F4F7 | Biochemical Sfp PPTase activity, qHTS | Potency, µM, for the others: largest response in the series, negative = inhibition, usual class: inhibitors | actives 3.5% (n = 310,000) | AID 1490, 2009; active = well fitted curve in the direction sought with a large enough effect; inconclusive = small, poorly fitted or top-dose-only effect, or another doubt; inactive = no such curve, though single readings can be large; an effect the other way counts as inactive or inconclusive;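 note: the enzyme is Sfp with the accession as filed and its product quenches rhodamine fluorescence; potency is the fitted concentration of half-maximal effect; 0% = enzyme reaction without inhibitor and -100% = no enzyme wells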
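Buffer: 50 mM Hepes-Na pH 7.6, 10 mM MgCl2, 0.01% Nonidet P-40, 0.01% BSA. Enzyme 15 nM, pre-exposed to compound 15 min; substrates then added and fluorescence change tracked over 30 min.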
GoLoco inh red = qHTS Assay for Inhibitors of RGS12 GoLoco Motif Activity (Red Fluorophore); actives 0.44% (n = 230,000); Potency, µM (doses to about 61.6 µM), without a hit: at the highest dose activity, negative = inhibition, hits mostly inhibitors; Gai1:RGS12 GoLoco peptide FP, rhodamine, 10 min; Guanine nucleotide-binding protein G(i) subunit alpha-1 (Homo sapiens), P63096; active = well fitted inhibition curve with a large enough effect, not every such curve was filed as active; inactive = no such curve, though single readings can be large or run the other way; note: potency is the fitted concentration of half-maximal effect; nearly all actives have a fitted effect of over 30% in size
* marks the source's active call; other numbers are inactive results; [ ] = another dose, or the depositor's remark. Hits are enriched below; roughly 8.5% of the tested compounds scored in any of these assays. Unless noted, calls come from the whole dose curve; as a rule, active = well fitted inhibition curve with a large enough effect (not every such curve was filed as active); inconclusive = small, poorly fitted or top-dose-only effect, or another doubt; inactive = no such curve, though single readings can be large or run the other way. Unless noted, % is set by controls: 0 for no effect and ±100 for the full control effect.

Screening Cc1ccc(C)c2[nH]c(=O)c(CCNC(=O)c3ccc(S(=O)(=O)N4CCOCC4)cc3)cc12 returned FBPA coupling cs -1.9 and Sfp inh 9.1%.
Cc1c(Cl)cccc1NC(=S)NNc1ncc(C(F)(F)F)cc1Cl was read as KDM4E inh 2.9%, ALDH1A1 block 14.1µM*, FBPA coupling cs 1.1, NPSR antagonist -8.9%[46.1 µM], Sfp inh 20.1% and GoLoco inh red 13.3%.
Screening O=C(O)c1ccc(C(=O)C(=O)c2ccccc2)cc1 returned KDM4E inh 7.4%, FBPA coupling cs 16.5, NPSR antagonist -17.7%, Sfp inh 22.4% and GoLoco inh red 12.7%.
COCC(=O)C(C(=O)OC)[C@H](CCc1ccccc1)NC(=O)OC (stereo partly specified) was read as KDM4E inh 2.8%, ALDH1A1 block -6.6%, FBPA coupling cs -1.3, Sfp inh -13.3% and GoLoco inh red -3.5%.
`O=C(O)CSc1ccnc2cc(Cl)ccc12` gave KDM4E inh inconclusive, FBPA coupling cs 6.0, NPSR antagonist -9.5%, Sfp inh 56.2µM* and GoLoco inh red 4.1%.
Screening COc1ccccc1/C=C1\SC(=S)N(CCC(=O)Nc2ccc(C(=O)O)c(O)c2)C1=O returned FBPA coupling cs 13.8 and Sfp inh -10.4%.
CCCCCc1cc(=O)oc2c(C(CCN3CCCC(C)C3)c3ccc4c(c3)OCO4)c(OC)cc(OC)c12 (stereo unspecified) was read as KDM4E inh 10.1%, FBPA coupling cs 1.7, NPSR antagonist inconclusive, Sfp inh 0.4% and GoLoco inh red 4.3%.
Screening COc1ccc(-c2nn3c(COc4ccccc4)nnc3s2)cc1OC returned KDM4E inh inconclusive, ALDH1A1 block inconclusive, FBPA coupling cs 1.6, NPSR antagonist -5.3%[46.1 µM], Sfp inh inconclusive and GoLoco inh red 20.6%.
For Cc1ccc2nc(N(CCCN(C)C)C(=O)c3cc(-c4cccs4)nc4ccccc34)sc2c1 the results were FBPA coupling cs -1.2 and Sfp inh 79.4µM*.
Screening CCCCOCC(O)CCc1n[nH]c(=S)n1-c1ccccc1 (stereo unspecified) returned KDM4E inh 0.3%, ALDH1A1 block inconclusive, FBPA coupling cs 6.5, NPSR antagonist 5.8%, Sfp inh inconclusive and GoLoco inh red 17.4%.
C/C(CS(=O)(=O)c1ccc(Cl)cc1)=N/NC(N)=S was read as KDM4E inh 1.1%, ALDH1A1 block -15.6%, FBPA coupling cs -2.1, NPSR antagonist 9.2%, Sfp inh 79.4µM* and GoLoco inh red 6.9%.
COc1ccc2[nH]c(C)c(CCN(Cc3cccs3)C(=S)Nc3ccc(F)cc3)c2c1 was read as KDM4E inh inconclusive, ALDH1A1 block 17.8µM*, FBPA coupling cs -8.2, NPSR antagonist -18.3%[46.1 µM], Sfp inh 15.5% and GoLoco inh red 1.3%.
COCOc1c2c(c(OCOC)c3c(OCOC)cccc13)/C(=N/NS(C)(=O)=O)C1=C2CCCC1 was read as KDM4E inh inconclusive, ALDH1A1 block -13.8%, FBPA coupling cs -8.9, Sfp inh -1.3% and GoLoco inh red -7.5%.
Screening COc1cccc(NC(=O)CCC2CCN(C(=O)c3ccc(C(C)=O)s3)CC2)c1 returned Sfp inh 11.2%.
O=C(Cc1cccs1)N/N=C\c1ccc([N+](=O)[O-])s1 was read as KDM4E inh -19.5%, ALDH1A1 block 12.6µM*, FBPA coupling cs -4.0, NPSR antagonist -10.2%, Sfp inh inconclusive and GoLoco inh red 4.8%.
